In PubChem BioAssay (NCATS):
“And” between values parts separate entries of the source, which are not always exact repeats. Equal values may be shown once. Records with an inconclusive call do not appear. A call without a number means that no potency is given here. Unmarked numbers belong to inactive results. The source made the active and inactive calls. Unless noted, the call rests on the fitted dose curve.

Tests used:
[1] = qHTS for Inhibitors of the Functional Ribonucleoprotein Complex (vRNP) of Lassa (LASV) Arenavirus: LASV Primary Screen - GLuc reporter signal (AID 1347082; calls by dose curve; tested in HEK293 reporter line; further: nearly all actives have a fitted effect of over 60% in size)
[2] = qHTS for Inhibitors of the Functional Ribonucleoprotein Complex (vRNP) of Lassa (LASV) Arenavirus: Viability assay - alamar blue signal for LASV Primary Screen (AID 1347083; calls by dose curve; tested in HEK293 reporter line; further: nearly all actives have a fitted effect of over 80% in size)
[3] = qHTS for Inhibitors of the Functional Ribonucleoprotein Complex (vRNP) of Lymphocytic Choriomeningitis Arenaviruses (LCMV): Viability assay - alamar blue signal for LCMV Primary Screen (AID 1347085; calls by dose curve; tested in HEK293 reporter line; further: nearly all actives have a fitted effect of over 80% in size)
[4] = target: Nucleoprotein (Lymphocytic choriomeningitis virus (strain Armstrong)) (UniProt P09992); test: qHTS for Inhibitors of the Functional Ribonucleoprotein Complex (vRNP) of Lymphocytic Choriomeningitis Arenaviruses (LCMV): LCMV Primary Screen - GLuc reporter signal (AID 1347086); further: nearly all actives have a fitted effect of over 70% in size
Potency means the concentration at half of the fitted maximal effect.

Sequence of Nucleoprotein (Lymphocytic choriomeningitis virus (strain Armstrong)) (P09992 whole entry, looked up): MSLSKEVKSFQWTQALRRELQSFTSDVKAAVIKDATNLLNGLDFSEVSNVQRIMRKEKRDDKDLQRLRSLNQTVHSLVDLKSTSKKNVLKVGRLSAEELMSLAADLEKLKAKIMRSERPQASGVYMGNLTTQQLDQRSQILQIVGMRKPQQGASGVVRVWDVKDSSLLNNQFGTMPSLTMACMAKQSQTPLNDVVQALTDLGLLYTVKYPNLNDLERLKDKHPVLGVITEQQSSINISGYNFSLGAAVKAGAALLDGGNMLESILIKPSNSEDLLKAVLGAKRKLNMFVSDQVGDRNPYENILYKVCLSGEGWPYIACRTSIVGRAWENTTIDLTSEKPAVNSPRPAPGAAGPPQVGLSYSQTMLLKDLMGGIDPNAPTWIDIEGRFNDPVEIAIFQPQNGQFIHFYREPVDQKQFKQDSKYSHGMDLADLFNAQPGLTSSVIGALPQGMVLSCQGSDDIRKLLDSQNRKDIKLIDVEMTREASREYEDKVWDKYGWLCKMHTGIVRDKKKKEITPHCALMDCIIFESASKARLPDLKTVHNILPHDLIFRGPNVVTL

SMILES	Potency [1]	Potency [2]	Potency [3]	Potency [4]
NC1(c2ccc(-c3nc4ccn5c(=O)[nH]nc5c4cc3-c3ccccc3)cc2)CCC1	19.3 µM (active)	2.73 µM (active) and 5.62 µM (active)	3.85 µM (active)	3.06 µM (active)
C[C@]12CCC(=O)C=C1CC[C@@H]1[C@@H]2CC[C@@]2(C)[C@H]1CC[C@]2(O)C(=O)CO	inactive	inactive	inactive	inactive
CCN(CC)CC(=O)OCC(=O)[C@@]1(O)CC[C@H]2[C@@H]3CCC4=CC(=O)CC[C@]4(C)[C@H]3[C@@H](O)C[C@@]21C	inactive	inactive	inactive	inactive
N#Cc1cc(NC(=O)C(=O)O)c(Cl)c(NC(=O)C(=O)O)c1	inactive	inactive	inactive	inactive
C[C@@]12CCC[C@H]1[C@@H]1CC[C@H]3C[C@@H](O)CC[C@]3(C)[C@H]1CC2	inactive	inactive	inactive	inactive
C[C@@H](O)[C@H](N)C(=O)O	inactive	inactive	inactive	inactive
COc1cc2c(cc1OC)-c1cc(=Nc3c(C)cc(C)cc3C)n(C)c(=O)n1CC2	inactive	inactive	inactive	inactive
Cc1cccc(N(C)C(=S)Oc2ccc3ccccc3c2)c1	inactive	inactive	inactive	inactive
CC1(C)S[C@@H]2[C@H](N=CN3CCCCCC3)C(=O)N2[C@H]1C(=O)O	inactive	inactive	inactive	inactive
COc1ccc2[nH]c(S(=O)Cc3ncc(C)c(OC)c3C)nc2n1 (stereo not given)	inactive	inactive	inactive	inactive
O=C(O)c1ccc(OCCN2CCCCC2)cc1	inactive	inactive	inactive	inactive
Nc1ccc2c(c1)CN1C(=O)c3ccccc3C1=N2	inactive	inactive	inactive	inactive
C#CCN(C)Cc1ccccc1	inactive	inactive	inactive	inactive
C/C=C/C(=O)N(CC)c1ccccc1C	inactive	inactive	inactive	inactive
CCCOC(=O)c1ccc(N)cc1	inactive	inactive	inactive	inactive
Cc1cc(O)c(C)c(C)c1O	inactive	inactive	inactive	inactive
N/C(=N\N=C\c1ccc(Cl)cc1)N/N=C/c1ccc(Cl)cc1	inactive	inactive	inactive	inactive
Nc1ccc(C(=O)NCC(=O)O)cc1	inactive	inactive	inactive	inactive
C[C@]12CCC(=O)C=C1CC[C@@H]1[C@@H]2[C@@H](O)C[C@@]2(C)[C@H]1CC[C@]2(O)C(=O)CO	inactive	inactive	inactive	inactive
Cc1cccc(CN2CCN(C(c3ccccc3)c3ccc(Cl)cc3)CC2)c1 (stereo not given)	inactive	inactive	inactive	inactive

SMILES	Potency [1]	Potency [2]	Potency [3]	Potency [4]
CN(C)CCOC(c1ccccc1)c1ccccc1	inactive	inactive	inactive	inactive
C(=C\c1ccccc1)/CN1CCN(C(c2ccccc2)c2ccccc2)CC1	inactive	inactive	inactive	inactive
OCc1ccccc1O	inactive	inactive	inactive	inactive
O=C(O)Cc1ccc(CCNS(=O)(=O)c2ccc(Cl)cc2)cc1	inactive	inactive	inactive	inactive
CCCCOc1cc(C(=O)OCCN(CC)CC)ccc1N	inactive	inactive	inactive	inactive
CCCc1nc(C)c2c(=O)[nH]c(-c3cc(S(=O)(=O)N4CCN(CC)CC4)ccc3OCC)nn12	inactive	inactive	inactive	inactive
O=C(O)CCc1nc(-c2ccccc2)c(-c2ccccc2)o1	inactive	inactive	inactive	inactive
COc1ccc(CCN(C)CCCC(C#N)(c2cc(OC)c(OC)c(OC)c2)C(C)C)cc1OC (stereo not given)	inactive	inactive	inactive	inactive
CCCn1cnc2c1c(=O)n(CCCCC(C)=O)c(=O)n2C	inactive	inactive	inactive	inactive
CCCCC1C(=O)N(c2ccccc2)N(c2ccccc2)C1=O	inactive	inactive	inactive	inactive
CCCCN(CCCC)C(C(N)=O)c1ccc(OC)cc1 (stereo not given)	inactive	inactive	inactive	inactive
CCCCC(=O)O[C@]1(C(=O)CO)CC[C@H]2[C@@H]3CCC4=CC(=O)CC[C@]4(C)[C@H]3[C@@H](O)C[C@@]21C	inactive	inactive	inactive	inactive
COc1cc([C@H]2Oc3cc([C@H]4Oc5cc(O)cc(O)c5C(=O)[C@@H]4O)ccc3O[C@@H]2CO)ccc1O	inactive	inactive	inactive	inactive
CC(C)C(=O)Nc1cccc(C2CN3CCSC3=N2)c1 (stereo not given)	inactive	inactive	inactive	inactive
O=C1NC(=O)[C@@]2(CCOc3ccc(F)cc32)N1	inactive	inactive	inactive	inactive
CC(=O)Oc1c(C)c(C)c2c(c1C)CC[C@@](C)(CCC[C@H](C)CCC[C@H](C)CCCC(C)C)O2	inactive	inactive	inactive	inactive
CCC(=O)c1ccc(O)cc1	inactive	inactive	inactive	inactive
Cc1ccc(/C=N/n2c(-c3ccccc3)csc2=S)cc1	inactive	inactive	inactive	inactive
CC(C)(C)c1nnc(NS(=O)(=O)c2ccc(N)cc2)s1	inactive	inactive	inactive	inactive
CCOC(=O)N1CCC(Nc2ccc(Cl)cc2N)CC1	inactive	inactive	inactive	inactive

SMILES	Potency [1]	Potency [2]	Potency [3]	Potency [4]
C[C@]1(Cn2ccnn2)[C@H](C(=O)O)N2C(=O)C[C@H]2S1(=O)=O	inactive	inactive	inactive	inactive
CN(C)CCCSc1ccccc1NC(=O)/C=C/c1ccccc1	inactive	inactive	inactive	inactive
CNC(=O)CN(CCN(CCN(CC(=O)[O-])CC(=O)NC)CC(=O)[O-])CC(=O)[O-].O.[Gd+3]	inactive	inactive	inactive	inactive
CCOC(=O)C(C)(C)Oc1ccc(Cl)cc1	inactive	inactive	inactive	inactive
CCc1cccc2c(CCO)c[nH]c12	inactive	inactive	inactive	inactive
CCc1oc2ccccc2c1C(=O)c1cc(Br)c(O)c(Br)c1	inactive	inactive	inactive	inactive
Cc1ccc(CCn2c3c(c4cc(Cl)ccc42)CN(C)CC3)cn1	inactive	inactive	inactive	inactive
CCOC(=O)n1ccn(C)c1=S	inactive	inactive	inactive	inactive
CCC(CN)=C(c1ccccc1)c1ccccc1	inactive	inactive	inactive	inactive
C=C1C(=C/C=C2\CCC[C@]3(C)[C@@H]([C@H](C)/C=C/[C@@H](O)C4CC4)CC[C@@H]23)C[C@@H](O)C[C@@H]1O	inactive	inactive	inactive	inactive
N=C(N)c1ccc(OCCCOc2ccc(C(=N)N)cc2)cc1	inactive	inactive	inactive	inactive
CN(C)C/C=C(/c1ccc(Br)cc1)c1cccnc1	inactive	inactive	inactive	inactive
C[C@H]1C[C@H]2[C@@H]3CCC4=CC(=O)C=C[C@]4(C)[C@@]3(Cl)[C@@H](O)C[C@]2(C)[C@@]1(O)C(=O)CO	inactive	inactive	inactive	inactive
CN1CCN(c2c(F)cc3c(=O)c(C(=O)O)cn(CCF)c3c2F)CC1	inactive	inactive	inactive	inactive
OC1C(O)C(O)C(O)C(O)C1O (stereo not given)	inactive	inactive	inactive	inactive
C[N+]1(CC2COC(c3ccccc3)(C3CCCCC3)O2)CCCCC1 (stereo not given)	inactive	inactive	inactive	inactive
N[C@H](C(=O)O)[C@@H](O)c1ccc(O)c(O)c1	inactive	inactive	inactive	inactive
CNCCC(Oc1ccccc1OC)c1ccccc1 (stereo not given)	inactive	inactive	inactive	inactive
CCCCCCCCCCCC[N+](C)(C)Cc1ccccc1	inactive	inactive	inactive	inactive
CCOC(=O)c1ccc(NC(=O)CN2CCCCC2)cc1	inactive	inactive	inactive	inactive
